Measurements taken from PubChem BioAssay AID488835 (Broad Institute, 2010).
Among all 1,400 compounds or so, about 140 (10%) were called active.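 The calls were made as follows: active = Half-maximal inhibitory dose from the fit at or below ten times the top valid tested dose; inconclusive = Invalid fit, or flat curve showing 30 to 70% inhibition; inactive = the rest.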 Not all results are given here. Entries with a potency or affinity are not part of this list.

These molecules were tested against Lysine-specific demethylase 4C (Homo sapiens) (UniProt Q9H3R0) (assay: inhibition of JMJD2C H3K9me3 demethylation – biochemical, DELFIA europium, cherry-picked samples, dose response (AID 488835;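 also: signal is the H3K9me2 demethylation product detected by a dimethyl-specific antibody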)). Settings: GST-JMJD2C(1-420); series mostly up to 6 µM.
Chain of Lysine-specific demethylase 4C (Homo sapiens) (Q9H3R0 1-420 limits assumed): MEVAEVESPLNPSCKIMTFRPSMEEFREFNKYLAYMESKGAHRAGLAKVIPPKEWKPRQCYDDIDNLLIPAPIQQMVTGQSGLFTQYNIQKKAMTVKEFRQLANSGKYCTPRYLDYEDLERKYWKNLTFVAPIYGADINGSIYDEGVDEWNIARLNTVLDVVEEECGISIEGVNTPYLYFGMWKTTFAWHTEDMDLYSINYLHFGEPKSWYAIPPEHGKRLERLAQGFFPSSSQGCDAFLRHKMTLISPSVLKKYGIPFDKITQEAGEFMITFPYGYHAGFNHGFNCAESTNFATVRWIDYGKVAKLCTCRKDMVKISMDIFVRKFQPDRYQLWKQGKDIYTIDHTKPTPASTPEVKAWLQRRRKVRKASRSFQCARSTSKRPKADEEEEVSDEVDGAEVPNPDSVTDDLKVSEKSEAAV

SMILES | outcome
CS(=O)(=O)N(CCc1ccccc1)CC(=O)NCc1ccc(Cl)cc1 | inactive
O=C(Cn1c(=O)sc2ccccc21)NCc1ccco1 | inactive
COc1ccccc1Nc1ncnc2ccccc12 | inactive
Cc1ccc(NC(=O)CSc2cccc[n+]2[O-])c([N+](=O)[O-])c1 | inactive
Cc1cc(C)cc(C(=O)N2CCC(C(N)=O)CC2)c1 | inactive
O=C(/C=C/c1ccc2c(c1)OCO2)NCCS(=O)(=O)N1CCN(c2ccc(F)cc2)CC1 | inactive
O=C(N/N=C/c1ccccc1)c1c(O)c2ccccc2[nH]c1=O | inactive
COc1ccc(NC(=O)O/N=C/c2ccccc2)cc1 | inactive
CC(C)Cn1c(N)c(C(=O)COC(=O)c2c(O)c(Cl)cc(Cl)c2Cl)c(=O)n(C)c1=O | inactive
CC(=O)C[C@@H](O)CC(=O)[C@H]1OC(=O)CCCCCc2ccccc21 | inactive
Cn1c(=N)n(CC(O)c2ccccc2)c2ccccc21 (stereo not given) | inactive
COc1cccc(NC(=O)COC(=O)c2ccc(S(=O)(=O)NCc3ccco3)cc2)c1 | inactive
CSCCC(NS(=O)(=O)c1ccc(Cl)cc1)C(=O)O (stereo not given) | inactive
O=C(CSc1nc2ccccc2c(=O)n1Cc1ccc(C(=O)NC2CC2)cc1)NCc1ccco1 | inactive
Cc1nnc(SCc2nc3ccccc3[nH]2)s1 | inactive
CCCC(=O)Nc1nc2c(c(=O)[nH]1)CCCC2 | inactive
COc1ccc(C(=O)N2CCC(C(=O)NCc3ccccn3)CC2)cc1 | inactive
COc1ccc(N=Cc2cccc(C)c2O)cc1Cl | inactive
O=C(NC(=S)Nc1ccccn1)c1ccc([N+](=O)[O-])cc1 | inactive
CN(C)c1ccc(C2Nc3ccccc3C(=O)N2CCN2CCNC2=O)cc1 (stereo not given) | inactive
COc1ccc(/C=C2\Sc3ccc(C(=O)N4CCCC4)cc3N(C)C2=O)cc1OC | inactive
Cc1ccc(NC(=O)CSc2nc3c(c(=O)[nH]2)CN(Cc2ccc(F)cc2)CC3)cc1C | inactive

SMILES | outcome
O=c1cc(-c2ccc(O)c(O)c2)oc2c(C3O[C@H](CO)[C@@H](O)[C@H](O)[C@H]3O)c(O)cc(O)c12 (stereo not given in full) | inactive
CC(=O)c1ccc(O[C@@H]2O[C@H](CO)[C@@H](O)[C@H](O)[C@H]2O)cc1 | inactive
CC(C)n1cnc2c(NCc3ccccc3)nc(NCc3ccccc3)nc21 | inactive
Cn1nnc(NC(=O)CSc2ccc(Cl)cc2)n1 | inactive
Cc1cccn2c(=O)c(/C=N/O)c(N3CCCC3)nc12 | inactive
Cc1ccc(NC(=O)CSc2ncc(S(=O)(=O)c3ccccc3)c(=O)[nH]2)cc1C | inactive
Cc1cc(C)nc(NCc2ccc(Cl)cc2)n1 | inactive
Cn1c(=O)[nH]c(=O)c2c1nc(N1CCOCC1)n2CCc1ccccc1 | inactive
COc1ccc(NC(=O)N(C)C[C@H]2Oc3c(NC(=O)C4CC4)cccc3C(=O)N([C@H](C)CO)C[C@@H]2C)cc1 | inactive
Cc1occc1-c1nnc(SCC(=O)c2cc3ccccc3oc2=O)o1 | inactive
Cc1ccc(CCNC(=O)C23C[C@H]4C[C@@H](C2)CC(n2nnc(C)n2)(C4)C3)cc1 | inactive
CCOC(=O)c1oc2ccccc2c1COC(=O)C(C)NC(=O)c1ccco1 (stereo not given) | inactive
COc1cc(/C=N/N2CCN(c3ccccc3OC)CC2)ccc1O | inactive
COc1ccccc1-n1c(SCC(=O)N2CCCC2)nc2cccnc21 | inactive
CCCn1nnnc1SCC(=O)NCc1ccc(OC)cc1 | inactive
CCOC(=O)c1[nH]c(CSc2nnnn2-c2ccccc2C)c(C(=O)OCC)c1C | inactive
CCN(C[C@H]1N[C@@](C)(C(=O)OC)[C@H]2C(=O)N(Cc3ccccc3)C(=O)[C@@H]12)C(=O)Nc1ccc(Cl)cc1 | inactive
O=C(Cc1ccccc1)NNC(=O)c1cccs1 | inactive
CCC(C)[C@H](NC(=O)NCc1ccccc1Cl)C(=O)O (stereo not given in full) | inactive
CCC(=O)Nc1ccc(NC(=O)Cc2ccccc2)cn1 | inactive
O=C(NC1(O)C(=O)c2ccccc2C1=O)c1c(Cl)cccc1Cl | inactive
C#CCOCCOCCOCCNc1nc(N2CCN(C(=O)[C@H](CCC(=O)O)n3cc([C@@H](N)CCCCN)nn3)CC2)nc(N2CCN(C(=O)[C@H](CCC(=O)O)n3cc([C@@H](N)CCCCN)nn3)CC2)n1 | inactive

SMILES | outcome
Cc1sc2ncnc(OCC(=O)N3CCN(S(=O)(=O)c4ccc(Cl)cc4)CC3)c2c1C | inactive
Cc1onc(-c2c(F)cccc2Cl)c1C(=O)NC1CC1 | inactive
COC(=O)c1ccc(-c2sc3nc(N4CCOCC4)c4c(c3c2N)CC(C)(C)OC4)o1 | inactive
COc1cc(C(C(=O)NC2CCCCC2)N(Cc2cccs2)C(=O)Cc2c[nH]c3ccccc23)cc(OC)c1OC (stereo not given) | inactive
COc1ccc(C)cc1-n1nnnc1SC/C(O)=C(\C#N)c1nc2ccccc2[nH]1 | inactive
CN1CCN(CC(=O)Nc2ccc(S(=O)(=O)N(C)C)cc2)CC1 | inactive
CCOC(=O)c1cc2nc(Nc3ccc(OC)cc3)sc2s1 | inactive
O=S(=O)(c1ccc2ccccc2c1)N(CC(O)COCc1ccco1)c1ccccc1 (stereo not given) | inactive
CCOc1cc(/C=C\c2[nH]c(=O)[nH]c(=O)c2[N+](=O)[O-])ccc1OC(C)CC (stereo not given) | inactive
O=C(CN1C(=O)c2ccccc2C1=O)NCC1COc2ccccc2O1 (stereo not given) | inactive
O=C(NC1CC2CCC1C2)C1COc2ccccc2O1 (stereo not given) | inactive
COc1ccc(C2/C(=C(/O)c3ccccc3)C(=O)C(=O)N2CCN2CCOCC2)c(OC)c1 (stereo not given) | inactive
COc1ccc(NC(=O)c2cccc(N3C(=O)C4CC=C(C)CC4C3=O)c2)c(OC)c1 (stereo not given) | inactive
O=[N+]([O-])c1ccccc1N/N=C\c1ccccc1Cl | inactive
CCC(=O)Nc1ccccc1Nc1cc(C#N)c(C#N)cc1[N+](=O)[O-] | inactive
COc1cccc(/C=N/NC(=O)CNC(=O)c2cccs2)c1O | inactive
Fc1cccc(/C=N/Nc2nc3ccccc3[nH]2)c1 | inactive
O=C(O)CSc1nnc(COc2cccc3cccnc23)n1-c1cccc(C(F)(F)F)c1 | inactive
CCCCN(C)C(=O)CCC(=O)NNc1nc2ccccc2c2nc(C)nn12 | inactive
CCCCOC(=O)Cn1cnc2ccc(Br)cc2c1=O | inactive
CCc1ccc2oc(=O)cc(CN3CCOCC3)c2c1 | inactive
